Menin-MLL FL inh = menin-MLL binding inhibition, fluorescein peptide. Fluorescence polarization, fluorescein-MLL peptide displacement from menin. FP activity change, % at 61.4 µM. 290,000 tested, under 10 active. AID 1766; active = well fitted curve in the direction sought with a large enough effect in the polarisation, not every such curve was filed as active; inconclusive = small, poorly fitted or top-dose-only effect, or effect the other way, or a change in a side signal; inactive = no such curve, though single readings can be large or run the other way; the % refers to the polarisation
p53 reactivation = restores transcriptional activity of mutant p53; 320,000 compounds, 0.063% hits; Potency, µM (series often up to 92.2 µM), most hits filed as activators; AID 504706; H1299 p53-A138V BP100-luciferase reporter, luminescence, 24 h; note: nearly all actives have a fitted effect of over 45% in size
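H1299 (p53-null), stable ts p53-A138V + BP100-Luc; 1000 cells/well, Opti-MEM/10% FBS; cpd 4 pt, 1:5; 24 h, 37 deg C, 5% CO2; detection reagent 10 min RT; luminescence.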
ClpP mod = qHTS Assay for Activators of ClpP. purified B. subtilis ClpP, FRET peptide cleavage, 20 min. Potency, µM (series often up to 57.5 µM). 340,000 compounds, 1.9% hits. AID 651965, 2013; active = well fitted falling curve with a large enough effect; inconclusive = small, poorly fitted or top-dose-only effect; inactive = no such curve, though single readings can be large or run the other way; note: the source files actives as falling curves though it sought activators and does not explain the sign; nearly all actives have a fitted effect of over 65% in size
Target sequence (P80244 whole entry, looked up): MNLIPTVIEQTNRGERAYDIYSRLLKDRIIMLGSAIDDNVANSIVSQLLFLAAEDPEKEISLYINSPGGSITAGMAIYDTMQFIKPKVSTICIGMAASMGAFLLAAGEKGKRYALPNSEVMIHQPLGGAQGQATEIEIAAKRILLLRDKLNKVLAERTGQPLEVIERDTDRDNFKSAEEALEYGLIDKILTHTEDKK
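FRET quenching reversal measured ClpP activation: 10 microg/mL B. subtilis ClpP at pH 8 with the FRET-FV decapeptide, read at 430 nm after 320 nm excitation. The 20-min minus 0-min signal was scaled between DMSO/no-enzyme wells and ADEP (5.8 microM final).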
MLL CXXC-DNA inh = MLL CXXC-DNA interaction inhibition. AID 2662. Potency, µM (titrated, usually from 115 µM), actives largely listed as inhibitors. 290,000 compounds, 0.037% hits. MLL-CXXC / FITC-HOXA9 DNA fluorescence polarization. Q03164; active = well fitted inhibition curve with a large enough effect in the polarisation, with a control signal flat, not every such curve was filed as active; inconclusive = small, poorly fitted or top-dose-only effect, or effect the other way, or a change in a side signal; inactive = no such curve, though single readings can be large or run the other way; the % refers to the polarisation
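Purified MLL-CXXC (added from a 7 uM solution) was preincubated 5 min at ambient with pinned compounds in 50 mM Tris-HCl pH 7.5, 50 mM NaCl, 1 mM DTT, 0.05% BSA. Fluorescein-labeled HOX-A9 DNA (50 nM solution) followed, 30 min, then polarization read.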
Menin-MLL TR inh = displaces Texas Red mutant MLL peptide from human menin; O00255; 270,000 compounds, 0.23% hits; Potency, µM (titrated, usually from 61.6 µM), actives largely listed as inhibitors; Menin + Texas Red MLL mutant peptide, fluorescence polarization; active = well fitted inhibition curve with a large enough effect in the polarisation, with a control signal flat, not every such curve was filed as active; inconclusive = small, poorly fitted or top-dose-only effect, or effect the other way, or a change in a side signal; inactive = no such curve, though single readings can be large or run the other way; the % refers to the polarisation
Target sequence (O00255 whole entry, looked up): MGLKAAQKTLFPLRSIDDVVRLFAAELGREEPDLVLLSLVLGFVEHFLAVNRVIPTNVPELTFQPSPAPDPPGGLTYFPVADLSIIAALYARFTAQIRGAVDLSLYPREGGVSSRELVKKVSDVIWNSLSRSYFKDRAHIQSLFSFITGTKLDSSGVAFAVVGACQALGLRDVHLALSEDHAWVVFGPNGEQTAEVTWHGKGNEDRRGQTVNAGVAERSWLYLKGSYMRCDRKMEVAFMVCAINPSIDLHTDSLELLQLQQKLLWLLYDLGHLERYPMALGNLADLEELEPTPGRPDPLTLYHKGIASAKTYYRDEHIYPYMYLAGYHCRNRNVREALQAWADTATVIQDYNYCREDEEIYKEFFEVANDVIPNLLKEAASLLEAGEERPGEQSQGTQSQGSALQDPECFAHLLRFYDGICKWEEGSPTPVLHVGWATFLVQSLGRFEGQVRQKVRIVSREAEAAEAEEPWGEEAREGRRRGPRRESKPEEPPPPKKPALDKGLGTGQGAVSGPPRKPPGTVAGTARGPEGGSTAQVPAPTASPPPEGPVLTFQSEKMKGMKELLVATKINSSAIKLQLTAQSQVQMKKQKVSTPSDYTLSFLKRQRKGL
ClpP validation = validation of B. subtilis ClpP protease hits (inhibitors). shares compounds with ClpP mod. purified B. subtilis ClpP, FRET-FV substrate cleavage, 20 min. Potency, µM (doses to about 57.5 µM), hits mostly inhibitors. 470 compounds, 40% hits. AID 743245; note: nearly all actives have a fitted effect of over 70% in size
Hits are given with their value; i = inactive; ? = inconclusive; nt = not tested or not shown; [ ] = remark or other dose. The sample as a whole holds a higher share of hits than the screen did. Unless noted, calls come from the whole dose curve; as a rule, active = well fitted curve in the direction sought with a large enough effect; inconclusive = small, poorly fitted or top-dose-only effect, or another doubt; inactive = no such curve, though single readings can be large; an effect the other way counts as inactive or inconclusive.

SMILES | Menin-MLL FL inh | p53 reactivation | ClpP mod | MLL CXXC-DNA inh | Menin-MLL TR inh | ClpP validation
O=C(O)c1ccc(CNc2ncnc3nc[nH]c23)cc1 | nt | nt | i | nt | nt | nt
COc1ccc(C2Nc3ccc(NC(C)=O)cc3C(=O)N2Cc2ccccc2)cc1COc1ccc(NC(C)=O)cc1 (stereo not given) | nt | nt | i | nt | nt | nt
Cc1ccc(S(=O)(=O)N2CCN(c3cc(-c4cccs4)nc4ccccc34)CC2)cc1 | nt | nt | i | nt | nt | nt
COc1ccc(OCC(O)CN2CCC(CN3C(=O)c4cccc5cccc(c45)C3=O)CC2)cc1 (stereo not given) | i | i | nt | i | i | nt
CC1CC(C)CN(C(=O)c2cc3c(=O)n4ccccc4nc3s2)C1 (stereo not given) | i | i | nt | i | i | nt
CC(NC(=O)c1cc(-c2ccc3c(c2)OCO3)nc2ccccc12)C(C)(C)C (stereo not given) | i | i | i | i | i | 24.3µM
COc1cc(OC)cc(-c2nnc(Nc3nc4c(F)cccc4s3)o2)c1 | i | i | ? | i | ? | nt
CCOc1ccc(N(C(=O)OC(C)(C)C)C(=O)c2ccc(O[Si](C)(C)C(C)(C)C)cc2)c(I)c1 | i | nt | nt | nt | i | nt
O=C(CNC(=O)c1cccc(F)c1)NC1CC1 | nt | i | 3.55µM | nt | nt | i
Cc1cc(NCCCn2ccnc2)n2nc(-c3ccc(Cl)cc3)cc2n1 | i | i | ? | i | i | nt
COCCCNC(=O)c1c(N)n(-c2cccc(S(N)(=O)=O)c2)c2nc3ccccc3nc12 | i | i | 8.91µM | i | i | ?
C=CCS(=O)(=O)N1CCCC(N2CCN(c3ccccc3OC)CC2)C1 (stereo not given) | i | ? | i | i | i | nt
CCCn1cc(CN2CCC(n3nccc3NC(=O)c3ccccc3)CC2)c(C)n1 | nt | i | 3.16µM | i | nt | i
CCCNC(=O)c1cnc2sc(N3CCCCCC3)nn2c1=O | nt | nt | 3.2µM | nt | nt | i
CCOc1ccccc1N1CCN(Cc2ccco2)CC1 | i | i | i | i | i | nt
CCOc1ccc(CNC(=O)c2cc3oc4ccccc4c3n2C)cc1 | i | i | 6.3µM | i | nt | i
COc1ccc(NC(=O)c2oc3ccccc3c2NC(=O)c2ccco2)c(OC)c1 | i | i | i | i | i | ?
Cc1cc(C)nc(N2CCC(C(=O)NCCc3ccc(F)cc3)CC2)n1 | i | i | ? | i | ? | nt
COc1ccccc1OCCNC(=O)c1ccc2c(c1)OCCO2 | nt | i | 7.94µM | nt | nt | i
CC1CCN(S(=O)(=O)c2ccc3c(c2)CCN3C(=O)Nc2cccc(Br)c2)CC1 | nt | nt | i | nt | nt | ?
CCCC(C)C(=O)Nc1ccc2c(c1)OCCO2 (stereo not given) | i | i | 3.55µM | i | i | i
CC1=C(c2ccc(C)c(C)c2)S(=O)(=O)N(Cc2ccc(C(=O)NCc3cccc(C)c3)cc2)C1=O | nt | nt | 10µM | nt | nt | 15.3µM
COc1ccc(C(=O)n2cc(C(=O)c3cc(C)ccc3O)cn2)cc1OC | i | i | i | ? | i | i
CCN(CC(=O)NCc1cccs1)C(=O)c1cc(S(=O)(=O)N2CCOCC2)ccc1C | i | i | i | i | i | nt
Cc1ccc(C)c2[nH]c(=O)c(CN(CCCN(C)C)C(=O)NCc3ccccc3)cc12 | i | i | 3.5µM | i | i | ?
SMILES | Menin-MLL FL inh | p53 reactivation | ClpP mod | MLL CXXC-DNA inh | Menin-MLL TR inh | ClpP validation
Nc1ccc(/C=C/c2ccnc3ccccc23)cc1 | nt | nt | i | nt | nt | nt
Cc1ccc(S(=O)(=O)N2CCC3(CC2)CC(=O)c2ccccc2O3)cc1 | nt | i | nt | nt | nt | nt
O=C(c1ccncc1)N1CCN(S(=O)(=O)c2cccc(Cl)c2)CC1 | nt | i | 3.2µM | nt | nt | i
CC(=O)COc1ccc2c(C)c(-c3ccccc3)c(=O)oc2c1 | i | i | nt | ? | i | nt
CCN(CC)c1nc(C#N)nc(N2CCOCC2)n1 | nt | nt | i | nt | nt | nt
O=C(NCc1cccc(F)c1)c1ccc(NC(=O)c2nsc3ccccc23)cc1 | nt | nt | i | nt | nt | ?
CCCc1cc(=O)n2c(nc3ccccc32)[nH]1 | i | ? | 7.1µM | i | i | 14µM
FC(F)(F)c1cc(-c2ccc(Cl)cc2)nc2ncnn12 | i | i | 2.8µM | i | i | 17µM
COc1ccc(-c2nc3ccccc3o2)cc1NC(=O)c1ccc(-c2ccc(Br)cc2)o1 | nt | nt | i | nt | nt | nt
COc1cc(NC(=O)CCS(=O)(=O)c2nc(-c3cccs3)cc(C(F)(F)F)n2)cc(OC)c1OC | nt | nt | i | nt | nt | i
CNC(=O)c1cc(S(=O)(=O)N2CC(C)OC(C)C2)ccc1N1CCOCC1 (stereo not given) | i | nt | i | i | i | i
CC(C)Oc1ccc(/C=N/NC(=O)c2ccc(N(Cc3ccccc3)S(C)(=O)=O)cc2)cc1 | i | i | i | i | i | nt
c1csc(-c2nnsc2-c2nc3ccccc3[nH]2)c1 | i | i | i | i | ? | nt
O=C(O[C@H]1[C@H](Cc2ccccc2)NS(=O)(=O)[C@H]2CC3C=C[C@]12O3)c1ccc(Br)cc1 | nt | nt | i | nt | nt | nt
c1ccc(-c2nc3ccccc3nc2N2CCOCC2)cc1 | i | i | i | i | i | nt
N#C/C(=C\c1c[nH]c2ccccc12)C(N)=O | i | i | i | i | i | nt
COc1ccccc1C1CC(=O)Oc2cc3c(cc21)OCO3 (stereo not given) | i | nt | nt | nt | ? | nt
CCCn1c(=O)c2c(C(F)(F)F)cc(-c3ccco3)nc2n(CCC)c1=O | i | i | 1.8µM | i | nt | 6.9µM
COc1cccc(C2C(C(=O)Nc3nc4ccccc4s3)=C(C)NC3=C2C(=O)CC(C)(C)C3)c1OC (stereo not given) | i | i | i | i | i | 8.63µM
Cn1c(=O)c2nc(-c3ccccc3)c(-c3ccccc3)nc2n(C)c1=O | nt | nt | i | nt | nt | nt
CCc1cccc(Nc2nn3c(=O)c4ccccc4nc3s2)c1 | nt | nt | nt | nt | nt | i
COc1ccc2nc(NC(=O)c3ccc(-n4nc(C)cc4C)cc3)sc2c1 | i | i | i | i | i | 27.3µM
Cc1sc2ccccc2[n+]1CCc1ccccc1 | nt | nt | i | nt | nt | nt
CCOC(=O)c1nn(-c2ccccc2)c2nc(-c3ccc(OC)cc3)c(C#N)c(=O)n12 | i | i | i | i | i | nt
CCc1ccc(CNC(=O)c2cnc3sc(N4CCOCC4)nn3c2=O)cc1 | nt | nt | 3.2µM | nt | nt | i
SMILES | Menin-MLL FL inh | p53 reactivation | ClpP mod | MLL CXXC-DNA inh | Menin-MLL TR inh | ClpP validation
COc1ccccc1NC(=O)c1sc2ncn(Cc3ccccc3C)c(=O)c2c1C | i | i | i | i | nt | ?
CSc1ccc(/C=C2\C=Cc3cc([N+](=O)[O-])ccc32)cc1 | nt | nt | i | nt | nt | nt
Cc1cc2nc(-c3ccc(NC(=O)C(C)C)cc3)oc2cc1C | i | ? | i | i | i | nt
O=C(Nc1ncc(Cc2cccc(Cl)c2Cl)s1)C1CCCO1 (stereo not given) | i | i | nt | i | i | nt
CC(=O)O[C@@H]1CC2C(C)(C)C(=O)C=C[C@]2(C)C2CC[C@]3(C)C(=CC[C@H]3C3CO[C@@H](C(C)(C)O)[C@H](O)C3)[C@@]21C (stereo not given in full) | i | nt | nt | nt | i | nt
Cc1ccc(NC(=O)CN2C(=O)CCc3ccccc32)cc1C | nt | nt | i | nt | nt | nt
Cc1ccc(N(CCC#N)C(=O)CSc2nc3ccccc3c(=O)[nH]2)cc1 | nt | i | i | nt | nt | nt
CCN(CC)c1ccc(/C=C/C2=C3C=CC=CC3NC=C2)cc1 (stereo not given) | nt | nt | i | nt | nt | nt

Screening results as filed in PubChem BioAssay.
